PubChem BioAssay (Tox21)
Results filed as inconclusive are left out. A call without a number means that no potency is given here. A number with no mark means an inactive call. Calls of active or inactive are those of the source. Unless noted, calls come from the whole dose curve; as a rule, active = well fitted curve in the direction sought with a large enough effect in the repeat runs; inconclusive = weak or mixed curves; inactive = no such curve, though single readings can be large; an effect the other way counts as inactive or inconclusive.

Legend:
[1] = qHTS assay to identify small molecule antagonists of the estrogen receptor alpha (ER-alpha) signaling pathway - cell viability counter screen (AID 743074; calls by dose curve; note: nearly all actives have a fitted effect of over 45% in size)
[2] = qHTS assay to identify small molecule antagonists of the estrogen receptor alpha (ER-alpha) signaling pathway using the BG1 cell line - cell viability counter screen (AID 743081);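 note: compound given together with 17beta-estradiol as the ER stimulus; series mostly up to about 70 µM; nearly all actives have a fitted effect of over 45% in size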
[3] = target: Aromatase (Homo sapiens) (UniProt P11511); experiment: qHTS assay to identify aromatase inhibitors (AID 743083); note: series mostly up to about 70 µM; nearly all actives have a fitted effect of over 55% in size
[4] = qHTS assay to identify aromatase inhibitors - cell viability counter screen (AID 743084);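 note: cells stimulated with testosterone during compound exposure; nearly all actives have a fitted effect of over 55% in size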
[5] = target: Aryl hydrocarbon receptor (Homo sapiens) (UniProt P35869); experiment: qHTS assay to identify small molecule that activate the aryl hydrocarbon receptor (AhR) signaling pathway (AID 743085);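 note: HG2L7.5c1 human HepG2 liver cells with stably integrated DRE-driven firefly reporter; series mostly up to about 70 µM; nearly all actives have a fitted effect of over 15% in size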
Procedure, shortened: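 Luminescence read-out: ONE-Glo reagent, 30 min at room temperature, in HG2L7.5c1 HepG2 reporter cells treated 24 h at 37C. Viability was measured beforehand by CellTiter-Fluor fluorescence after 30 min at 37C.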

[6] = qHTS assay to identify small molecule that activate the aryl hydrocarbon receptor (AhR) signaling pathway - cell viability counter screen (AID 743086);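 note: HepG2 liver cells carrying the AhR DRE luciferase reporter; series mostly up to about 70 µM; nearly all actives have a fitted effect of over 45% in size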
Procedure, shortened: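 HepG2-AhR-luc (HG2L7.5c1) cells, 4000/well, were preincubated 5 h at 37C, exposed to compound in qHTS format for 24 hr at 37C, then given CellTiter-Fluor for 30 min; viability was read as fluorescence in the reporter wells.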

[7] = target: Peroxisome proliferator-activated receptor gamma (Homo sapiens) (UniProt P37231); experiment: qHTS assay to identify small molecule agonists of the peroxisome proliferator-activated receptor gamma (PPARg) signaling pathway (AID 743094; active = well fitted activation curve with a large enough effect in the signal ratio in the repeat runs, not every such curve was filed as active; the % refers to the signal ratio)
Procedure, shortened: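 Reporter activation was scored by fluorescence of cleaved LiveBLAzer B/G substrate (1 h, room temperature) in PPARg-bla HEK293H cells previously treated 17 h at 37C with DMSO-dissolved compounds.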

[8] = qHTS assay to identify small molecule antagonists of the peroxisome proliferator-activated receptor gamma (PPARg) signaling pathway - cell viability counter screen (AID 743194); note: nearly all actives have a fitted effect of over 55% in size
Procedure, shortened: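 PPARg-UAS-bla HEK293H cells were plated, rested 5 h at 37 C, then treated with compounds plus rosiglitazone (50 nM final) for 17 h at 37 C; viability was then read by CellTiter-Glo luminescence after 30 min at room temperature.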

[9] = qHTS assay for small molecule agonists of the antioxidant response element (ARE) signaling pathway (AID 743202; active = well fitted activation curve with a large enough effect in the signal ratio in the repeat runs, not every such curve was filed as active; the % refers to the signal ratio; note: potency is the fitted concentration of half-maximal effect)
Procedure, shortened: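 Steps: seed ARE-bla HepG2 cells (2,000/well); incubate 5 h at 37 C; add compounds by pin tool; incubate 16 h at 37 C; add FRET substrate; read fluorescence after 2 h at RT.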

[10] = qHTS assay for small molecule agonists of the antioxidant response element (ARE) signaling pathway - cell viability counter screen (AID 743203; calls by dose curve; note: nearly all actives have a fitted effect of over 55% in size)
Procedure, shortened: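 Viability counter screen: stably transfected ARE-bla HepG2 line, 16 hrs compound exposure at 37C/5% CO2, ATP-based CellTiter-Glo luminescence measured in the reporter wells.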

[11] = qHTS assay for small molecule activators of the heat shock response signaling pathway - cell viability counter screen (AID 743209); note: nearly all actives have a fitted effect of over 50% in size
Procedure, shortened: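 Viability of HSE-bla HeLa cells is measured with CellTiter-Glo in the wells already used for the reporter read. Compound exposure lasts 5 h at 37 C, and luminescence is read after 30 min at room temperature.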

[12] = qHTS assay for small molecule activators of the heat shock response signaling pathway (AID 743210; active = well fitted activation curve with a large enough effect in the signal ratio in the repeat runs, with a control signal flat, not every such curve was filed as active; the % refers to the signal ratio;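 note: HeLa cells with beta-lactamase reporter driven by heat shock elements; series mostly up to about 63 µM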)
Procedure, shortened: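 Activation of heat shock element-controlled beta-lactamase expression is measured in HeLa cells by LiveBLAzer FRET fluorescence, with compound exposure lasting 5 h at 37 C and substrate loading 2.5 h at room temperature.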

[13] = tested on: thyroid hormone receptor (rat, GH3 cells); experiment: qHTS assay to identify small molecule agonists of the thyroid receptor (TR) signaling pathway (AID 743066; calls by dose curve)
[14] = target: Estrogen receptor (Homo sapiens) (UniProt P03372); experiment: qHTS assay to identify small molecule agonists of the estrogen receptor alpha (ER-alpha) signaling pathway using the BG1 cell line (AID 743079); note: nearly all actives have a fitted effect of over 20% in size; note: potency is the fitted concentration of half-maximal effect
[15] = qHTS assay to identify small molecule antagonists of the estrogen receptor alpha (ER-alpha) signaling pathway using the BG1 cell line (AID 743080; calls by dose curve;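 note: BG1 cells stimulated with 17beta-estradiol alongside compound; series mostly up to about 70 µM; nearly all actives have a fitted effect of over 25% in size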)
Procedure, shortened: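 BG1-Luc-4E2 cells (endogenous full-length ER-alpha, stable 4×ERE-luciferase) were starved 5 days in phenol-red-free medium with 10% charcoal-stripped FBS, plated 24 h, then given compound plus 17beta-estradiol for 21.5 h at 37 C; ONE-Glo luminescence read after 30 min.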

[16] = target: Peroxisome proliferator-activated receptor gamma (Homo sapiens) (UniProt P37231); experiment: qHTS assay to identify small molecule antagonists of the peroxisome proliferator-activated receptor gamma (PPARg) signaling pathway (AID 743191; calls by dose curve; note: series mostly up to about 63 µM; nearly all actives have a fitted effect of over 30% in size)
Procedure, shortened: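 GeneBLAzer PPARg UAS-bla HEK293H cells carrying a UAS-driven beta-lactamase reporter were plated at 3000 cells/well, preincubated 5 h at 37C, then given compound for 17 h at 37C; LiveBLAzer B/G FRET substrate was read after 1 h at room temperature.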

[17] = target: Estrogen receptor (Homo sapiens) (UniProt P03372); experiment: qHTS assay to identify small molecule antagonists of the estrogen receptor alpha (ER-alpha) signaling pathway (AID 743069; active = well fitted curve in the direction sought with a large enough effect in the signal ratio in the repeat runs, not every such curve was filed as active; the % refers to the signal ratio)
Procedure, shortened: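 Screening used a UAS-driven beta-lactamase reporter integrated into HEK293 cells expressing ER-alpha, stimulated with 17beta-estradiol alongside test compounds over 18 hr at 37C; signal came from LiveBLAzer B/G FRET fluorescence.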

[18] = target: Estrogen receptor (Homo sapiens) (UniProt P03372); experiment: qHTS assay to identify small molecule agonists of the estrogen receptor alpha (ER-alpha) signaling pathway (AID 743075; calls by dose curve)

Sequence of Estrogen receptor (Homo sapiens) (P03372 whole entry, looked up): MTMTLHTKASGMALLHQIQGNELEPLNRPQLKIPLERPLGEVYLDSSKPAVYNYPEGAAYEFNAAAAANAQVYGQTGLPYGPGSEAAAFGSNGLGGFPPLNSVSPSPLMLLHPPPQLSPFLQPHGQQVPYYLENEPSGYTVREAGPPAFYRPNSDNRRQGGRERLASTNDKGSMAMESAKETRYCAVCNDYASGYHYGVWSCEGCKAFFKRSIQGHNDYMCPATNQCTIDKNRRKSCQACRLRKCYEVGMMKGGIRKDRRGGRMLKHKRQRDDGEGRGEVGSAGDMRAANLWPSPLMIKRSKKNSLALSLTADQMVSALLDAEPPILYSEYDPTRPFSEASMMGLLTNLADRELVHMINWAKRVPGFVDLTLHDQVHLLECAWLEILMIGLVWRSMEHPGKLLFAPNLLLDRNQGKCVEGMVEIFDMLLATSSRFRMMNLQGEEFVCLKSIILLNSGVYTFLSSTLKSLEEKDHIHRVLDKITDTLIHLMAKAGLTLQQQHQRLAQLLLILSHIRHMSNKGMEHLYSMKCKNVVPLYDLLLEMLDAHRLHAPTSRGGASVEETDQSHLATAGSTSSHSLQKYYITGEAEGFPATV
Sequence of Aryl hydrocarbon receptor (Homo sapiens) (P35869 whole entry, looked up): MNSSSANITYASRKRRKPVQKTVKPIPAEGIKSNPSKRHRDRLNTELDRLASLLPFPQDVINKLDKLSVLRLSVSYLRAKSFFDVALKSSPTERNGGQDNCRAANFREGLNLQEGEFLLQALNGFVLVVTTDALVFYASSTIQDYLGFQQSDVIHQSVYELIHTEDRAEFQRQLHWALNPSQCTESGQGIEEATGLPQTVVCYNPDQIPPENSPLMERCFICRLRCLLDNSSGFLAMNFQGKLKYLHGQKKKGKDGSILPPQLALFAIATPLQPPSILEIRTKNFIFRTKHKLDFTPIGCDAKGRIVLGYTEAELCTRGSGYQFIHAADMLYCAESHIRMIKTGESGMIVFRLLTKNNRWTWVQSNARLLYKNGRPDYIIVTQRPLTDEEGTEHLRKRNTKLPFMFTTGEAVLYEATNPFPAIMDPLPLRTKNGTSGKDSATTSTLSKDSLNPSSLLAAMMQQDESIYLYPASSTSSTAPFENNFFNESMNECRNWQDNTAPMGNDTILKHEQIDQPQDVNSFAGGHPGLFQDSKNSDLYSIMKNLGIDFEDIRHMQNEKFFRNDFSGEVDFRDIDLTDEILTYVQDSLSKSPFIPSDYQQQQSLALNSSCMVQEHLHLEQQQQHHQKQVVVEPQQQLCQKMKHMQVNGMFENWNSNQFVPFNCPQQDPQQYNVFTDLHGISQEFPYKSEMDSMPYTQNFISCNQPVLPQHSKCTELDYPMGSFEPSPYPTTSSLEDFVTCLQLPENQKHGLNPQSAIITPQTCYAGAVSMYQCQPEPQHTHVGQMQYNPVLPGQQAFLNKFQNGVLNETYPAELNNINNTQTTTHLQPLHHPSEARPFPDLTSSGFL
Sequence of Aromatase (Homo sapiens) (P11511 whole entry, looked up): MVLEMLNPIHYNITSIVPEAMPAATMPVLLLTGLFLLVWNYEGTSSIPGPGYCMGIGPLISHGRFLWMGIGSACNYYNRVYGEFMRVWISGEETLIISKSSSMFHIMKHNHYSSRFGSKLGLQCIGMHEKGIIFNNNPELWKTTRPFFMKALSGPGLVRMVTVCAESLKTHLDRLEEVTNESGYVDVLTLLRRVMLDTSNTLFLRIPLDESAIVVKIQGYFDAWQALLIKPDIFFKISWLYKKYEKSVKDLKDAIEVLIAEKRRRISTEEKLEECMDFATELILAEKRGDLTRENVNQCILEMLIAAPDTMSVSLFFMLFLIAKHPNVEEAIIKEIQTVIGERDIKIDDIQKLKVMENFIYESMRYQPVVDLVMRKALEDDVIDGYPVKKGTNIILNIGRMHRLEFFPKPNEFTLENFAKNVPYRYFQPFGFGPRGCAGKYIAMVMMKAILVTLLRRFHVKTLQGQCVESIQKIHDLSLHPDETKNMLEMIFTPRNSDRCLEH
Sequence of Peroxisome proliferator-activated receptor gamma (Homo sapiens) (P37231 whole entry, looked up): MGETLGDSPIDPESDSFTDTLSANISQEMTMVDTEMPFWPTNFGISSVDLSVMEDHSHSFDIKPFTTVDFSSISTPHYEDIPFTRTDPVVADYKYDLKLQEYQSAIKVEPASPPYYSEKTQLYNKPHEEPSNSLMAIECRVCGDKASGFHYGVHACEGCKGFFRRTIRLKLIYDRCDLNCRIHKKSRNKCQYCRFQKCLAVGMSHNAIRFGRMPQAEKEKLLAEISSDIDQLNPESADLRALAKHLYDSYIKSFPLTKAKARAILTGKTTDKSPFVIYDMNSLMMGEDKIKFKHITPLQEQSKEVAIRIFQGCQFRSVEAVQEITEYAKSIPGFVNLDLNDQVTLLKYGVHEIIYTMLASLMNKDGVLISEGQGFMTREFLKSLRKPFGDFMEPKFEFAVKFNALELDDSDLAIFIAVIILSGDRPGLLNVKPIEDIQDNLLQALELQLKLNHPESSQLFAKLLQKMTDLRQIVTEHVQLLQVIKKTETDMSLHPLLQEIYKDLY

Q: Which results are given for `C=CCOC(=O)CCCCCC`?
A: outcome [1]: inactive; Potency [2]: inactive; outcome [3]: inactive; Potency [4]: inactive; Potency [5]: inactive; Potency [6]: inactive; Potency [7]: inactive; outcome [8]: inactive; Potency [9]: inactive; outcome [10]: inactive; Potency [11]: inactive; outcome [12]: inactive

Q: What does the source list for `COc1cc(OC)nc(O[C@H](C(=O)O)C(OC)(c2ccccc2)c2ccccc2)n1`?
A: outcome [8]: inactive; Potency [9]: inactive; Potency [11]: inactive

Q: What does the source list for `CC(=O)CCC1=C(C)CCCC1(C)C`?
A: outcome [13]: inactive; outcome [1]: inactive; Potency [14]: inactive; outcome [15]: inactive; Potency [2]: inactive; outcome [3]: inactive; Potency [4]: inactive; Potency [5]: inactive; Potency [7]: inactive; outcome [16]: inactive; outcome [8]: inactive; Potency [9]: inactive; outcome [10]: inactive

Q: For `CCOC(CN1CCN(CC(C)C(=O)c2ccccc2)CC1)c1ccccc1` (stereo unspecified), which outcome [13] is on record?
A: inactive

Q: And the outcome [1]?
A: inactive

Q: What about the Potency [2] of the same molecule?
A: inactive

Q: And the Potency [4]?
A: inactive

Q: And the Potency [5]?
A: inactive

Q: What about the Potency [7] of the same molecule?
A: inactive

Q: What about the outcome [8] of the same molecule?
A: inactive

Q: What about the Potency [9] of the same molecule?
A: 10.3 µM (active)

Q: What about the Potency [11] of the same molecule?
A: inactive

Q: What about the outcome [12] of the same molecule?
A: inactive

Q: For `CCN(CC)CCN`, which outcome [16] is on record?
A: inactive

Q: And the outcome [8]?
A: inactive

Q: And the Potency [9]?
A: inactive

Q: What about the outcome [10] of the same molecule?
A: inactive

Q: And the Potency [11]?
A: inactive

Q: And the outcome [12]?
A: inactive

Q: With `C=CC/C=C/C` as the molecule, how does the outcome [13] read?
A: inactive

Q: And the outcome [17]?
A: inactive

Q: And the outcome [1]?
A: inactive

Q: What about the Potency [18] of the same molecule?
A: inactive

Q: What about the outcome [15] of the same molecule?
A: inactive

Q: And the Potency [2]?
A: inactive

Q: And the outcome [3]?
A: inactive

Q: What about the Potency [4] of the same molecule?
A: inactive

Q: And the Potency [5]?
A: inactive

Q: What about the Potency [6] of the same molecule?
A: inactive

Q: What about the Potency [7] of the same molecule?
A: inactive

Q: What about the outcome [8] of the same molecule?
A: inactive

Q: And the Potency [9]?
A: inactive

Q: What about the Potency [11] of the same molecule?
A: inactive

Q: What about the outcome [12] of the same molecule?
A: inactive

Q: With `Cn1c(=O)c2c(ncn2CCO)n(C)c1=O` as the molecule, how does the outcome [13] read?
A: inactive

Q: What about the outcome [1] of the same molecule?
A: inactive

Q: And the Potency [2]?
A: inactive

Q: What about the outcome [3] of the same molecule?
A: inactive

Q: What about the Potency [4] of the same molecule?
A: inactive

Q: What about the Potency [5] of the same molecule?
A: inactive

Q: And the Potency [6]?
A: inactive

Q: What about the outcome [8] of the same molecule?
A: inactive

Q: What about the Potency [9] of the same molecule?
A: inactive

Q: What about the Potency [11] of the same molecule?
A: inactive

Q: And the outcome [12]?
A: inactive

Q: With `CN1CCOC(c2ccccc2)c2ccccc2C1` (stereo unspecified) as the molecule, how does the outcome [13] read?
A: inactive

Q: What about the outcome [1] of the same molecule?
A: inactive

Q: And the Potency [2]?
A: inactive

Q: What about the outcome [3] of the same molecule?
A: inactive

Q: What about the Potency [4] of the same molecule?
A: inactive

Q: And the Potency [5]?
A: inactive

Q: And the Potency [6]?
A: inactive

Q: And the Potency [7]?
A: inactive

Q: And the outcome [16]?
A: inactive

Q: What about the outcome [8] of the same molecule?
A: inactive

Q: And the Potency [9]?
A: inactive

Q: What about the Potency [11] of the same molecule?
A: inactive

Q: What about the outcome [12] of the same molecule?
A: inactive

Q: For `C[C@@H](O)C(=O)O`, which outcome [13] is on record?
A: inactive

Q: What about the outcome [17] of the same molecule?
A: inactive

Q: What about the outcome [1] of the same molecule?
A: inactive

Q: What about the Potency [18] of the same molecule?
A: inactive

Q: What about the Potency [14] of the same molecule?
A: 48 µM (active)

Q: What about the outcome [15] of the same molecule?
A: inactive

Q: What about the Potency [2] of the same molecule?
A: inactive

Q: And the outcome [3]?
A: inactive

Q: And the Potency [4]?
A: inactive

Q: And the Potency [5]?
A: inactive

Q: What about the outcome [8] of the same molecule?
A: inactive

Q: And the Potency [9]?
A: inactive

Q: And the outcome [10]?
A: inactive

Q: What about the Potency [11] of the same molecule?
A: inactive

Q: What about the outcome [12] of the same molecule?
A: inactive

Q: With `CCOc1ccccc1OCC1CNCCO1` (stereo unspecified) as the molecule, how does the outcome [16] read?
A: inactive

Q: What about the outcome [8] of the same molecule?
A: inactive

Q: What about the Potency [9] of the same molecule?
A: inactive

Q: What about the outcome [10] of the same molecule?
A: inactive

Q: What about the Potency [11] of the same molecule?
A: inactive

Q: What about the outcome [12] of the same molecule?
A: inactive

Q: Which results are given for `CCCC(=O)Nc1ccc(OCC(O)CNC(C)C)c(C(C)=O)c1` (stereo unspecified)?
A: outcome [17]: inactive; outcome [1]: inactive; Potency [18]: inactive; Potency [14]: inactive; outcome [15]: inactive; Potency [2]: inactive; outcome [3]: inactive; Potency [4]: inactive; Potency [5]: inactive; Potency [6]: inactive; Potency [7]: inactive; outcome [8]: inactive; Potency [9]: inactive; outcome [10]: inactive; Potency [11]: inactive; outcome [12]: inactive

Q: With `COC(=O)CCCCC(CCSS/C(CCO)=C(\C)N(C=O)Cc1cnc(C)nc1N)SC(C)=O` (stereo unspecified) as the molecule, how does the outcome [16] read?
A: inactive

Q: What about the outcome [8] of the same molecule?
A: inactive

Q: What about the Potency [9] of the same molecule?
A: inactive

Q: And the outcome [10]?
A: inactive

Q: What about the Potency [11] of the same molecule?
A: inactive

Q: What about the outcome [12] of the same molecule?
A: inactive

Q: With `O=C(CCCl)NCCc1ccccc1` as the molecule, how does the outcome [8] read?
A: inactive

Q: And the Potency [9]?
A: inactive

Q: What about the outcome [10] of the same molecule?
A: inactive

Q: What about the Potency [11] of the same molecule?
A: inactive

Q: And the outcome [12]?
A: inactive
